Inconclusive results are not listed. Active and inactive are the calls of the source. How the source made its calls, unless noted: active means hit-call score of the fitted dose curve at least 0.9, where 1 is the maximum; inactive means score below 0.9.
Key:
[1] = target: Paired box protein Pax-6 (Homo sapiens) (UniProt P26367); assay: ATG_Pax6_CIS: Attagene CIS-FACTORIAL HepG2 Assay for human Paired Box 6 (PAX6) (AID 2282956); conditions: HepG2 CIS-FACTORIAL PAX6 reporter transcription, RNA readout; actives raise or lower the signal
Paired box protein Pax-6 (Homo sapiens), sequence (P26367 whole entry, looked up): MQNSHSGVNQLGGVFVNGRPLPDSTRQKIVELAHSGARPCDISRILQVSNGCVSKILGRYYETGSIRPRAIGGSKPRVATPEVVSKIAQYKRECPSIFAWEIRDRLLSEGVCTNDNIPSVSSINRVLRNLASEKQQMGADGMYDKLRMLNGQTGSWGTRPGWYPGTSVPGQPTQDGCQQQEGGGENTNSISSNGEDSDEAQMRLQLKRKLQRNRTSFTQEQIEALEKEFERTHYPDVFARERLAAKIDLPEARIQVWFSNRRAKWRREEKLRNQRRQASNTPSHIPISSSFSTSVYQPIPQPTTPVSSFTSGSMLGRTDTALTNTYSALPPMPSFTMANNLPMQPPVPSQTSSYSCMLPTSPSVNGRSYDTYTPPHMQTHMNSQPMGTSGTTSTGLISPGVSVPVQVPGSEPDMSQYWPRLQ
Method in brief: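 HepG2 cells transiently transfected with multiplexed cis-promoter reporter units (endogenous TF activity) were dosed for 24 h. Reporter mRNA was quantified by RT-PCR, 6-FAM labeling, HpaI digestion and capillary electrophoresis; bidirectional fitting versus DMSO baseline.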

[2] = ATG_RORE_CIS: Attagene CIS-FACTORIAL HepG2 Assay for human RAR-related Orphan Receptor Element (RORE) (AID 2282959); conditions: HepG2 Attagene cis-factorial RORE reporter, mRNA; actives raise or lower the signal
Method in brief: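 Multiplexed reporter assay measuring mRNA induction from a cis promoter element in transiently transfected HepG2 cells after 24 h treatment. Detection via RT-PCR and capillary electrophoresis fluorescence; DMSO serves as baseline.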

[3] = ATG_Sox_CIS: Attagene CIS-FACTORIAL HepG2 Assay for human SRY-box transcription factor (SOX) (AID 2282960); conditions: HepG2 Attagene cis-factorial SOX reporter, mRNA; actives raise or lower the signal
Method in brief: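 Cells were transfected with reporter constructs under cis-regulatory promoters, then exposed to chemicals for 24 h. Reporter transcripts were quantified by fluorescence after RT-PCR and capillary electrophoresis; activity was fitted in both directions against DMSO.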

[4] = target: Transcription factor Sp1 (Homo sapiens) (UniProt P08047); assay: ATG_Sp1_CIS: Attagene CIS-FACTORIAL HepG2 Assay for human Specificity Protein 1 (Sp1) (AID 2282961); conditions: HepG2 Sp1 cis-reporter transcription, actives raise or lower the signal
Transcription factor Sp1 (Homo sapiens), sequence (P08047 whole entry, looked up): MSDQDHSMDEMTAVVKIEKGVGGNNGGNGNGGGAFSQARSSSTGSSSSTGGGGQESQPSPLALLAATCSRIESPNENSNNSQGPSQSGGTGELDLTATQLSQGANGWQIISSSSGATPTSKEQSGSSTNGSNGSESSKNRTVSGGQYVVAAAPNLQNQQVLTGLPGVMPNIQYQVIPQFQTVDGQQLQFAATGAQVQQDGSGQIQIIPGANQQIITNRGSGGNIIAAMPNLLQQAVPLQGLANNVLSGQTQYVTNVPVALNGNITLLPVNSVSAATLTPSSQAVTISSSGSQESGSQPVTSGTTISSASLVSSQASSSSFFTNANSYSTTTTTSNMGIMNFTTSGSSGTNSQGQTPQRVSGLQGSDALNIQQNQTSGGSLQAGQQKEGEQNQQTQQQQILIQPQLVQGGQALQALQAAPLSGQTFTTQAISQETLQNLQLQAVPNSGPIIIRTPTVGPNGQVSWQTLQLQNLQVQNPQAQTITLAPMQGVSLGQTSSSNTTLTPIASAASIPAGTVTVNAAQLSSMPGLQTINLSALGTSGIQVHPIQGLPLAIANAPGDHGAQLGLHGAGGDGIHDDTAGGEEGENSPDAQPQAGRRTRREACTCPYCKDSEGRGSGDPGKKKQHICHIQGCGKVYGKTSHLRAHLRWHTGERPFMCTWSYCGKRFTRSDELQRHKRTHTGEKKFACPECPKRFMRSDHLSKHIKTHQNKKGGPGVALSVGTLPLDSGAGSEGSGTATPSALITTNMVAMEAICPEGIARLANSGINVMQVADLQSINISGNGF
Method in brief: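 Measures mRNA induction of an Sp1-linked reporter in HepG2 cells 24 h post-dosing. Multiplexed reporters read by RT-PCR and capillary electrophoresis; DMSO serves as negative control and baseline.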

[5] = ATG_SREBP_CIS: Attagene CIS-FACTORIAL HepG2 Assay for human Sterol Regulatory Element Binding (SREBP) (AID 2282962); conditions: HepG2 Attagene cis-factorial SREBP reporter, mRNA; actives raise or lower the signal
Method in brief: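 HepG2 cells transiently transfected with multiplexed cis-element reporter units report endogenous transcription factor activity. After 24 h of chemical exposure, reporter mRNA was quantified by RT-PCR, 6-FAM labelling, HpaI digestion and capillary electrophoresis; bidirectional fits used DMSO as baseline.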

[6] = target: Signal transducer and activator of transcription 3 (Homo sapiens) (UniProt P40763); assay: ATG_STAT3_CIS: Attagene CIS-FACTORIAL HepG2 Assay for human Signal Transducer and Activator of Transcription 3 (STAT3) (AID 2282963); conditions: HepG2, Attagene cis-factorial STAT3 reporter transcription; actives raise or lower the signal
Signal transducer and activator of transcription 3 (Homo sapiens), sequence (P40763 whole entry, looked up): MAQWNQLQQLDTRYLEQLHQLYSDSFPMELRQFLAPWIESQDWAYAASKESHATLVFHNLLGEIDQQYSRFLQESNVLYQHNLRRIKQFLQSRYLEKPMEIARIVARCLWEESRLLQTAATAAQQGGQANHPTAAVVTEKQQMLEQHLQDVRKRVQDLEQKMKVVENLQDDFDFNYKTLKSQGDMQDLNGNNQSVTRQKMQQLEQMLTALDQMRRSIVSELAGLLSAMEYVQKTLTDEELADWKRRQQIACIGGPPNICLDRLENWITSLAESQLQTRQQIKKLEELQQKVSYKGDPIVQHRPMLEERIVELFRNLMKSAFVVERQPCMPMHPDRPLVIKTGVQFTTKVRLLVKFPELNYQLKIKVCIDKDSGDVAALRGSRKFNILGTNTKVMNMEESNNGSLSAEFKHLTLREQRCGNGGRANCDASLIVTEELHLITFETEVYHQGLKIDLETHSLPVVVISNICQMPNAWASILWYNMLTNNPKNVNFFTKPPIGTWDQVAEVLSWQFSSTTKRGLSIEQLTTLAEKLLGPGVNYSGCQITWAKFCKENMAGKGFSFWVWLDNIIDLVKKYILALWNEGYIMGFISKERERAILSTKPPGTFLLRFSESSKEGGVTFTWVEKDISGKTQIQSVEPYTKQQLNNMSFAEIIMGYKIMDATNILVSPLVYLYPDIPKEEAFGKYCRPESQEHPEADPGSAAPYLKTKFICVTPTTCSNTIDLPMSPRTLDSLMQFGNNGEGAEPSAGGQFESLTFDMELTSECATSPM
Method in brief: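 Transcript-level reporter assay. HepG2 transient MRTU transfection, 24 h exposure, fluorescence detection after RT-PCR and CE; DMSO baseline.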

[7] = ATG_TA_CIS: Attagene CIS-FACTORIAL HepG2 Assay for human TA Basal Promoter (AID 2282964); conditions: HepG2 Attagene CIS-factorial TA basal promoter reporter; actives raise or lower the signal
Method in brief: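 HepG2 cells transiently transfected with multiplexed cis-promoter reporter units, dosed 24 h. Reporter mRNA measured by RT-PCR, 6-FAM labelling, HpaI digestion and capillary electrophoresis; bidirectional fit versus DMSO baseline, serving as background control.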

[8] = ATG_TCF_b_cat_CIS: Attagene CIS-FACTORIAL HepG2 Assay for human T-Cell-Factor with beta-catenin (TCF/b-cat) (AID 2282965); conditions: HepG2 TCF/beta-catenin cis-reporter transcription, actives raise or lower the signal
Method in brief: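 Using capillary electrophoresis as the read-out, labelled reporter cDNA fragments from transiently transfected HepG2 were sized and quantified. Exposure lasted 24 hours; activity in either direction was referenced to DMSO.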

[9] = ATG_TAL_CIS: Attagene CIS-FACTORIAL HepG2 Assay for human TAL Basal Promoter (AID 2282966); conditions: HepG2 Attagene cis-factorial TAL promoter reporter; actives raise or lower the signal;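 further: background control endpoint measuring basal TAL promoter reporter mRNA not a specific factor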
Method in brief: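 Readout: reporter mRNA, fluorescence by CE. System: HepG2, transient multi-reporter transfection, endogenous TF activity. Exposure: 24 h. Analysis: bidirectional, DMSO-normalized; background control.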

[10] = ATG_TGFb_CIS: Attagene CIS-FACTORIAL HepG2 Assay for human Transforming Growth Factor (TGF) (AID 2282967); conditions: HepG2 Attagene CIS TGFb reporter, mRNA transcription; actives raise or lower the signal
Method in brief: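 HepG2 cells transiently transfected with cis-promoter-driven multiplexed reporter units; 24 h compound exposure. Reporter mRNA measured by RT-PCR, 6-FAM labeling, HpaI digestion and capillary electrophoresis; bidirectional fit versus DMSO baseline.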

[11] = ATG_VDRE_CIS: Attagene CIS-FACTORIAL HepG2 Assay for human Vitamin D Receptor Element (VDRE) (AID 2282968); conditions: HepG2 VDRE cis-reporter transcription, actives raise or lower the signal
Method in brief: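 RT-PCR/CE readout of reporter mRNA; HepG2, transient transfection, 24 h dosing; DMSO baseline; bidirectional analysis.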

[12] = target: Steroid hormone receptor ERR1 (Homo sapiens) (UniProt P11474); assay: ATG_ERRa_TRANS: Attagene TRANS-FACTORIAL HepG2 Assay for human Estrogen-Related Receptor alpha (ERRa) (AID 2282971; active means hit-call score of the fitted dose curve at least 0.9, where 1 is the maximum); conditions: HepG2 Attagene TRANS reporter, ERRa transactivation
Steroid hormone receptor ERR1 (Homo sapiens), sequence (P11474 whole entry, looked up, the tested form may be a part): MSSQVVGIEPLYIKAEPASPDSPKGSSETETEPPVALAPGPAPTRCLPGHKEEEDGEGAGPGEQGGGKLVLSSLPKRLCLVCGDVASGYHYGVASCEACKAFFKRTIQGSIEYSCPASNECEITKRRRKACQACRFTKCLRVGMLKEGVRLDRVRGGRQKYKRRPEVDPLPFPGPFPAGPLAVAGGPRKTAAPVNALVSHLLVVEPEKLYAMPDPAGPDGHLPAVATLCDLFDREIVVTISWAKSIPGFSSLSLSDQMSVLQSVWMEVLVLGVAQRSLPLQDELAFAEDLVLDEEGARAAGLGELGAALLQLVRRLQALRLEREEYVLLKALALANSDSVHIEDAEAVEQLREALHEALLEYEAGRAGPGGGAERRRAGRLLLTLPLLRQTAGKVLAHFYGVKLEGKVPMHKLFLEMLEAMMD
Method in brief: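 HepG2 cells were transiently transfected with multiple GAL4-UAS reporter units, then dosed with compound for 24 h. Total RNA was reverse-transcribed, reporter cDNA PCR-amplified and fluorescently labelled, and fragments resolved by capillary electrophoresis; induction was compared with DMSO.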

[13] = target: X-box-binding protein 1 (Homo sapiens) (UniProt P17861); assay: ATG_Xbp1_CIS: Attagene CIS-FACTORIAL HepG2 Assay for human X-box Binding Protein 1 (XBP1) (AID 2282972); conditions: HepG2 XBP1 cis-element reporter, Attagene multiplex; actives raise or lower the signal
X-box-binding protein 1 (Homo sapiens), sequence (P17861 whole entry, looked up): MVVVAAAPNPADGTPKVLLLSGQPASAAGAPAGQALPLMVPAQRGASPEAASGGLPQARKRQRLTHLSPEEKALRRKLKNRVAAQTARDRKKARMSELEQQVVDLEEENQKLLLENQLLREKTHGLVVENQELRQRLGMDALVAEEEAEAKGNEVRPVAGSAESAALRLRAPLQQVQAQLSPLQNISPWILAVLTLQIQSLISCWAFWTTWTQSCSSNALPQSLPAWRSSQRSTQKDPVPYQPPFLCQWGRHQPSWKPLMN
Method in brief: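 HepG2 cells transiently transfected with cis-regulated multiple reporter transcription units; endogenous transcription factor activity measured 24 hours after chemical dosing. Reporter mRNA quantified by RT-PCR, 6-FAM primer extension, HpaI digestion and capillary electrophoresis; bidirectional fitting versus DMSO.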

[14] = ATG_M_19_TRANS: Attagene TRANS-FACTORIAL HepG2 Assay for M19 Transcription Factor (Internal Marker) (AID 2282974; active means hit-call score of the fitted dose curve at least 0.9, where 1 is the maximum); conditions: HepG2 Attagene TRANS-FACTORIAL M19 internal marker reporter
Method in brief: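 After transfection of HepG2 with GAL4-UAS-driven reporter constructs, cells are dosed for 24 h. Total RNA is reverse-transcribed, reporter sequences PCR-amplified and labelled, then HpaI-digested and sized by capillary electrophoresis.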

[15] = ATG_GAL4_TRANS: Attagene TRANS-FACTORIAL HepG2 Assay for GAL4 (Internal Marker) (AID 2282976; active means hit-call score of the fitted dose curve at least 0.9, where 1 is the maximum); conditions: HepG2 Attagene TRANS GAL4 internal marker reporter
Method in brief: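 Fluorescence from capillary electrophoresis of labelled RT-PCR products quantifies reporter mRNA induction after 24 h dosing of HepG2 cells carrying transfected GAL4-UAS reporter transcription units. Vehicle DMSO serves as baseline.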

[16] = target: Estrogen-related receptor gamma (Homo sapiens) (UniProt P62508); assay: ATG_ERRg_TRANS: Attagene TRANS-FACTORIAL HepG2 Assay for human Estrogen-Related Receptor gamma (ERRg) (AID 2282977; active means hit-call score of the fitted dose curve at least 0.9, where 1 is the maximum;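 further: hits increase reporter signal over DMSO so potencies reflect activators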); conditions: HepG2 Attagene TRANS reporter, ERRg transactivation
Estrogen-related receptor gamma (Homo sapiens), sequence (P62508 whole entry, looked up, the tested form may be a part): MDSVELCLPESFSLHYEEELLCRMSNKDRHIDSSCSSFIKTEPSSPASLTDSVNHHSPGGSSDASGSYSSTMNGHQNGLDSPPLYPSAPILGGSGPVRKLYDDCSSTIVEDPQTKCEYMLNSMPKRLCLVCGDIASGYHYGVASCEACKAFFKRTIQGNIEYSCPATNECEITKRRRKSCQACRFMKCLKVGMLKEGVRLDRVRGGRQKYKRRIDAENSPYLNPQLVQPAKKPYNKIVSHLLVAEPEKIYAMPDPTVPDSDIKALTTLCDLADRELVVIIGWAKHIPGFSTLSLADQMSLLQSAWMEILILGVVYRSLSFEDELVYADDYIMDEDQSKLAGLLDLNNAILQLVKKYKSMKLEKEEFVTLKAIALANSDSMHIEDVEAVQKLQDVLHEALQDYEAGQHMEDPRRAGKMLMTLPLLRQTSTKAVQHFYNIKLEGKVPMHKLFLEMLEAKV
Method in brief: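 Transfect HepG2 with multiple GAL4-UAS reporter transcription units; dose chemicals 24 h; isolate RNA, reverse-transcribe with oligo(dT), PCR-amplify, label with 6-FAM, digest with HpaI; size fragments by capillary electrophoresis. DMSO serves as negative control.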

[17] = target: Estrogen receptor (Homo sapiens) (UniProt P03372); assay: ATG_ERa_TRANS: Attagene TRANS-FACTORIAL HepG2 Assay for human Estrogen Receptor alpha (ERa) (AID 2282970; active means hit-call score of the fitted dose curve at least 0.9, where 1 is the maximum); conditions: HepG2 Attagene TRANS ERa GAL4 reporter, mRNA
Estrogen receptor (Homo sapiens), sequence (P03372 whole entry, looked up, the tested form may be a part): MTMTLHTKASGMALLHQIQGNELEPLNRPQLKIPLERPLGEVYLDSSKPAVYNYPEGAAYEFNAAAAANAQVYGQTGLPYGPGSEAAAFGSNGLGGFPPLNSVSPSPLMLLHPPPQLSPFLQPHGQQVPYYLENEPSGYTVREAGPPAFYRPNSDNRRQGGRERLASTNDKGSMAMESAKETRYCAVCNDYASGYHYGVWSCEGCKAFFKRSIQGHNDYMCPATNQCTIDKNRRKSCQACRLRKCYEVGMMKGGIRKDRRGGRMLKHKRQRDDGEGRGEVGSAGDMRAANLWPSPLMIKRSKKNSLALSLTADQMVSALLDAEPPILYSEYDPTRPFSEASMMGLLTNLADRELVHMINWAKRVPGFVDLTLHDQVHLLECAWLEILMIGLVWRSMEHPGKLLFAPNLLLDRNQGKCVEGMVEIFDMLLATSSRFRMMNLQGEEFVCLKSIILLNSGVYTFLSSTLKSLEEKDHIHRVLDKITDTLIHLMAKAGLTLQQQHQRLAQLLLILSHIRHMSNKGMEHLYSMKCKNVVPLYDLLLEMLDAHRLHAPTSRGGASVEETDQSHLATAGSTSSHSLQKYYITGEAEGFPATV
Method in brief: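 Transactivation via ERa-Gal4 chimera in HepG2; 24 hour incubation; reporter mRNA detected by fluorescence RT-PCR and capillary electrophoresis.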

[18] = ATG_PPRE_CIS: Attagene CIS-FACTORIAL HepG2 Assay for human Peroxisome Proliferator-activated Response Element (PPRE) (AID 2282958); conditions: HepG2 PPRE cis-element reporter, Attagene transcription factor profiling; actives raise or lower the signal
Method in brief: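 Transcript-level reporter induction in transfected HepG2 cells after 24 h chemical exposure, quantified by fluorescence from RT-PCR products separated by capillary electrophoresis.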

[19] = ATG_PXRE_CIS: Attagene CIS-FACTORIAL HepG2 Assay for human Pregnane X Receptor Element (PXRE) (AID 2282957); conditions: HepG2 Attagene CIS-FACTORIAL PXRE reporter, mRNA; actives raise or lower the signal
Method in brief: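 Transiently transfected HepG2 cells were dosed and incubated for 24 h. RNA was then isolated, DNase-treated, reverse-transcribed and reporter sequences amplified. Labeled, HpaI-digested fragments were quantified by capillary electrophoresis against DMSO.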

[20] = target: Nuclear receptor subfamily 1 group I member 3 (Homo sapiens) (UniProt Q14994); assay: ATG_CAR_TRANS: Attagene TRANS-FACTORIAL HepG2 Assay for human Constitutive Androstane Receptor (CAR) (AID 2282969; active means hit-call score of the fitted dose curve at least 0.9, where 1 is the maximum;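 further: activators raise reporter mRNA above DMSO so AC50 marks induction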); conditions: HepG2 Attagene TRANS-FACTORIAL CAR reporter
Nuclear receptor subfamily 1 group I member 3 (Homo sapiens), sequence (Q14994 whole entry, looked up, the tested form may be a part): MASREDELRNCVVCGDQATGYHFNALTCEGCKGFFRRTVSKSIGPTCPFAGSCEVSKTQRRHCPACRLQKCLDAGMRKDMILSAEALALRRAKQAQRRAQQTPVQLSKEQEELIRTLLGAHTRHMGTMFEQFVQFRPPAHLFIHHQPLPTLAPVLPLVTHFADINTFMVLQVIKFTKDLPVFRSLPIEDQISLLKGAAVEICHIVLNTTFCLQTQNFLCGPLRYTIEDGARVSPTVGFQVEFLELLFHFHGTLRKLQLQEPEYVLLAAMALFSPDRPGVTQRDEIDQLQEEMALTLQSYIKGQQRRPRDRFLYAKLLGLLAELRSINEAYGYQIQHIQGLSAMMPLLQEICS
Method in brief: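 HepG2 cells transiently transfected with multiplexed GAL4-UAS reporter units expressing chimeric NR-Gal4 proteins; compound exposure 24 h. Reporter mRNA measured by RT-PCR, 6-FAM labelling, HpaI digestion and capillary electrophoresis; gain-of-signal fitted against DMSO baseline.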

Measured: AC50

CC(C)C[C@H]1C(=O)N2CCC[C@H]2[C@]2(O)O[C@](NC(=O)[C@@H]3C=C4c5cccc6[nH]c(Br)c(c56)C[C@H]4N(C)C3)(C(C)C)C(=O)N12
active: [1] 4.02 µM | [2] 1.9 µM | [4] 2.91 µM | [7] 3.09 µM | [8] 4.37 µM | [9] 2.19 µM | [11] 1.3 µM
not listed: [17] | [18] | [19] | [20]
inactive: all other assays above

OCCOCCOCCOCCO
inactive: [1] | [3] | [5] | [7] | [8] | [9] | [10] | [11] | [17] | [13]

CN1[C@@H]2CC(OC(=O)[C@H](CO)c3ccccc3)C[C@H]1[C@@H]1O[C@@H]12 (stereo partly specified)
not listed: [12] | [14] | [16] | [19] | [20]
inactive: all other assays above

NCCNCCN
not listed: [1] | [16] | [17]
inactive: all other assays above

NNc1nc(-c2ccc(N)cc2)cs1
not listed: [12] | [15] | [19]
inactive: all other assays above

OC1C(O)C(O)C(O)C(O)C1O (stereo unspecified)
not listed: [3] | [7] | [12] | [15] | [16] | [17] | [19] | [20]
inactive: all other assays above

CC1(C)CCC(C)(C)c2cc(C(=O)Nc3ccc(C(=O)O)cc3)ccc21
inactive: [3] | [4] | [5] | [9] | [10] | [13]
active: [1] 85 µM | [18] 43.7 µM | [2] 32.7 µM | [7] 27.7 µM | [8] 48.2 µM | [11] 27.8 µM

CCCCCC=CCC(=O)OC
not listed: [12] | [16] | [17] | [18] | [19] | [20]
inactive: all other assays above

O=C(O)CCCCCCCC(=O)O
inactive: [1] | [2] | [3] | [5] | [7] | [8] | [9] | [10] | [11] | [20] | [13]

O=C(O)c1ccc(C(=O)O)cc1
not listed: [7] | [12] | [16] | [17] | [19] | [20]
inactive: all other assays above

CC1(C)C(=O)N(Br)C(=O)N1Cl
not listed: [2] | [6] | [12] | [16] | [17] | [19] | [20]
inactive: all other assays above
